PubChem BioAssay (Tox21)
Unmarked numbers belong to inactive results. Records with an inconclusive call do not appear. A call without a number means that no potency is given here. Active and inactive are the calls of the source. Unless noted, calls follow the shape of the dose curve; as a rule, active = well fitted curve in the direction sought with a large enough effect in the repeat runs; inconclusive = weak or mixed curves; inactive = no such curve, though single readings can be large; an effect the other way counts as inactive or inconclusive.

Tests used:
[1] = qHTS assay to identify small molecule agonists of the TGF-beta/Smad signaling pathway (AID 1346859; active = well fitted activation curve with a large enough effect in the signal ratio in the repeat runs, not every such curve was filed as active; the % refers to the signal ratio; also: series mostly up to about 77 µM)
Method in brief: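 Screening used HEK 293T SBE-bla cells at 4,000/well. Test agents: 5 hr, 37 C. Detection: FRET substrate, 2 hr RT, then excitation 405 nm with emissions at 460 and 530 nm.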

[2] = Human pregnane X receptor (PXR) small molecule agonists, qHTS cell viability counter screen (AID 1346977); also: nearly all actives have a fitted effect of over 50% in size
Method in brief: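 In each well, the PXR reporter HepG2 line was checked for viability: CellTiter-Fluor reagent added 23hr post-dosing, fluorescence read after 1hr incubation at 37C.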

[3] = Caspase-3/7 induction in CHO-K1 cells by small molecules, qHTS cell viability counter screen (AID 1346979); also: nearly all actives have a fitted effect of over 35% in size
Method in brief: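 Following a 5hr settling period, CHO-K1 cells at 1,500 per well received DMSO-dissolved compounds. Cell viability was quantified 16hr later by CellTiter-Fluor fluorescence, measured after 1hr with reagent at 37C.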

[4] = Caspase-3/7 induction in CHO-K1 cells by small molecules, qHTS assay (AID 1346980); also: nearly all actives have a fitted effect of over 15% in size
Method in brief: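 Wild-type cells were seeded at 1,500 per well and settled 5 hr at 37 C, 5% CO2, then exposed to DMSO-dissolved compounds for 17 hr. Caspase-Glo 3/7 reagent was added, and luminescence was read after 30min at room temperature.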

[5] = Caspase-3/7 induction in HepG2 cells by small molecules, qHTS cell viability counter screen (AID 1346981); also: series mostly up to about 92 µM; nearly all actives have a fitted effect of over 30% in size
Method in brief: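 HepG2, WT, 2,000 cells/well; 5 hr pre-incubation 37 C/5% CO2; compound pin-transferred from DMSO; 16 hr exposure; CellTiter-Fluor, 1 hr; fluorescence read.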

[6] = biological target: Nuclear receptor subfamily 1 group I member 2 (Homo sapiens) (UniProt O75469); test: Human pregnane X receptor (PXR) small molecule agonists, qHTS assay (AID 1346982); also: nearly all actives have a fitted effect of over 35% in size
Method in brief: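 Luciferase signal from ONE-Glo (30 min, room temperature) measured activation of hPXR-driven CYP3A4 reporter expression in PXR-Luc HepG2 cells treated with compounds for 24 hr at 37 C.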

[7] = biological target: Cytochrome P450 2D6 (Homo sapiens) (UniProt P10635); test: Cytochrome P450 Family 2 Subfamily D Member 6 (CYP2D6) small molecule antagonists: luciferase reporter qHTS assay (AID 1671196); also: nearly all actives have a fitted effect of over 50% in size; also: potency is read from the fitted curve at half-maximal effect; as to activity change, negative = inhibition: series mostly up to about 120 µM
Method in brief: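 Read-out is luminescence from luciferin formed by CYP2D6 turnover of a proluciferin substrate, recorded as relative luminescence units. Reactions ran 1 h at room temperature after NADPH regeneration solution was added.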

[8] = biological target: Cytochrome P450 2C19 (Homo sapiens) (UniProt P33261); test: Cytochrome P450 Family 2 Subfamily C Member 19 (CYP2C19) small molecule antagonists: luciferase reporter qHTS assay (AID 1671197); also: series mostly up to about 120 µM; nearly all actives have a fitted effect of over 65% in size
Method in brief: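 Light output is proportional to CYP2C19 activity: proluciferin substrate is converted to luciferin, then detected by a luciferin detection reagent that also stops the 1 h, 37C NADPH-driven reaction. Ketoconazole serves as positive control.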

[9] = biological target: Cytochrome P450 2C9 (Homo sapiens) (UniProt P11712); test: Cytochrome P450 Family 2 Subfamily C Member 9 (CYP2C9) small molecule antagonists: luciferase reporter qHTS assay (AID 1671198); also: nearly all actives have a fitted effect of over 50% in size; also: potency is read from the fitted curve at half-maximal effect; as to activity change, negative = inhibition: series mostly up to about 120 µM
Method in brief: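 CYP2C9 activity was measured with a P450-Glo proluciferin substrate. Enzyme–substrate mix was held with compound for 10 min at room temperature, then NADPH regeneration solution was added for 1 h at 37C. Luciferin product was read as luminescence.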

[10] = biological target: Voltage-gated inwardly rectifying potassium channel KCNH2 (Homo sapiens) (UniProt Q12809); test: Human Ether-a-go-go-Related Gene (hERG) channel small molecule antagonists: fluorescence cell-based qHTS assay (AID 1671200);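 also: hERG-expressing U2OS cells given a thallium stimulus after FluxOR II dye loading; series mostly up to about 77 µM; nearly all actives have a fitted effect of over 50% in size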
Method in brief: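 In this thallium-flux screen, overnight-cultured U2OS cells bearing the channel are dye-loaded in darkness for an hour, rested 10 min at room temperature, and then monitored kinetically at 480/540 nm for two minutes post-stimulus.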

[11] = biological target: Cytochrome P450 3A4 (Homo sapiens) (UniProt P08684); test: Cytochrome P450 Family 3 Subfamily A Member 4 (CYP3A4) small molecule antagonists: luciferase reporter qHTS assay (AID 1671201)
Method in brief: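 CYP3A4 activity was followed with a P450-Glo proluciferin substrate. Test compounds in DMSO were preincubated 10 min; NADPH regeneration then ran 1 h, and light output was read 20 min after detection reagent.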

[12] = Caspase-3/7 induction in HepG2 cells by small molecules, qHTS assay (AID 1346978); also: nearly all actives have a fitted effect of over 15% in size
Method in brief: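 Wild-type HepG2 cells (2,000/well) were settled 5 h at 37 C, 5% CO2, then exposed to compounds in DMSO for 17 h. Caspase-3/7 activity was read by luminescence 30 min after adding Caspase-Glo 3/7 reagent at room temperature.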

[13] = biological target: Cytochrome P450 1A2 (Homo sapiens) (UniProt P05177); test: Cytochrome P450 Family 1 Subfamily A Member 2 (CYP1A2) small molecule antagonists: luciferase reporter qHTS assay (AID 1671199); also: nearly all actives have a fitted effect of over 50% in size; also: potency is read from the fitted curve at half-maximal effect; as to activity change, negative = inhibition: series mostly up to about 120 µM
Method in brief: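 P450-Glo CYP1A2, 1536-well qHTS: enzyme/proluciferin substrate + cpd (DMSO), 10 min RT; NADPH regen, 1 h RT; detection reagent, 20 min; luminescence, RLU.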

[14] = biological target: Nuclear receptor subfamily 1 group I member 2 (Homo sapiens) (UniProt O75469); test: CYP3A4 induction through human pregnane X receptor (PXR) by small molecules, qHTS assay (AID 1346984); also: nearly all actives have a fitted effect of over 40% in size
Method in brief: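 Luminescence readout: luciferase signal after One-Glo (30 min, room temperature), following 3 h at 37C with 3uM final Luciferin-IPA P450 substrate. Cells were DPX-2 (HepG2, PXR/CYP3A4-luc co-transfected) dosed for 24 h.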

[15] = biological target: Nuclear receptor subfamily 1 group I member 2 (Homo sapiens) (UniProt O75469); test: Human pregnane X receptor (PXR) activation by small molecules, qHTS assay (AID 1346985); also: nearly all actives have a fitted effect of over 40% in size
Method in brief: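 DPX-2 cells (HepG2 co-transfected with a PXR response element and a CYP3A4-promoter luciferase construct) were seeded at 2,000 per well, rested 5 hr at 37C, then exposed to DMSO-dissolved compounds for 24 hr. Activation was read as luciferase luminescence.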

[16] = biological target: Nuclear receptor subfamily 1 group I member 2 (Rattus norvegicus) (UniProt Q9R1A7); test: Rat pregnane X receptor (rPXR) activation by small molecules, qHTS assay (AID 1346983); conditions: rPXR luciferase reporter cells, One-Glo luminescence, 24 h; stronger effect = higher value; also: nearly all actives have a fitted effect of over 20% in size
Method in brief: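 Cell-based rPXR luciferase reporter assay, 2,000 cells per well, rested 5hr at 37 C before compound addition in DMSO, then 24 hr at 37 C. One-Glo reagent was added and luminescence read after 30 min at room temperature.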

[17] = biological target: Thyrotropin-releasing hormone receptor (Homo sapiens) (UniProt P34981); test: qHTS assay to identify small molecule antagonists of the thyrotropin-releasing hormone receptor (TRHR) signaling pathway (AID 1346877; active = well fitted inhibition curve with a large enough effect in the repeat runs, not every such curve was filed as active; also: series mostly up to about 51 µM)
Method in brief: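 Intracellular calcium fluorescence, read kinetically every second over 3 min, reports TRH-evoked signalling in HEK293 cells carrying TRHR. Test compounds were added 5 min ahead of a 1 nM TRH challenge.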

[18] = biological target: Thyrotropin-releasing hormone receptor (Homo sapiens) (UniProt P34981); test: qHTS assay to identify small molecule agonists of the thyrotropin-releasing hormone receptor (TRHR) signaling pathway (AID 1346891; calls by dose curve; also: series mostly up to about 58 µM)
Method in brief: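 Readout was intracellular calcium fluorescence in TRHR-Hek293 cells. Cells were incubated 18 h, dye-loaded 2 h at 37 °C, and treated with compound in agonist mode.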

Sequence of Cytochrome P450 1A2 (Homo sapiens) (P05177 whole entry, looked up): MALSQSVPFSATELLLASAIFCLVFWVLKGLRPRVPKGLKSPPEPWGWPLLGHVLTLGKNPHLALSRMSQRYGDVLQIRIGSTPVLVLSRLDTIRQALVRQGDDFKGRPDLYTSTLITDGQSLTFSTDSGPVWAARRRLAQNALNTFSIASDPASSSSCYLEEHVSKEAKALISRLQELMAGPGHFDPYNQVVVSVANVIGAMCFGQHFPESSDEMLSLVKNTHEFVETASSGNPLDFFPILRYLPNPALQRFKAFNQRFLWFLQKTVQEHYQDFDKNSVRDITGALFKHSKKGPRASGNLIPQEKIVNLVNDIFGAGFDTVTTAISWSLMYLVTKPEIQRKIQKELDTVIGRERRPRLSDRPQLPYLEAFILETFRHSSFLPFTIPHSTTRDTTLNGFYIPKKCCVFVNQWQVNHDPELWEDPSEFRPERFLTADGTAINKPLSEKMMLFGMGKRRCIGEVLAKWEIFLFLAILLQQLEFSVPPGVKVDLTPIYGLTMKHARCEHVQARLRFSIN
Sequence of Cytochrome P450 2C19 (Homo sapiens) (P33261 whole entry, looked up): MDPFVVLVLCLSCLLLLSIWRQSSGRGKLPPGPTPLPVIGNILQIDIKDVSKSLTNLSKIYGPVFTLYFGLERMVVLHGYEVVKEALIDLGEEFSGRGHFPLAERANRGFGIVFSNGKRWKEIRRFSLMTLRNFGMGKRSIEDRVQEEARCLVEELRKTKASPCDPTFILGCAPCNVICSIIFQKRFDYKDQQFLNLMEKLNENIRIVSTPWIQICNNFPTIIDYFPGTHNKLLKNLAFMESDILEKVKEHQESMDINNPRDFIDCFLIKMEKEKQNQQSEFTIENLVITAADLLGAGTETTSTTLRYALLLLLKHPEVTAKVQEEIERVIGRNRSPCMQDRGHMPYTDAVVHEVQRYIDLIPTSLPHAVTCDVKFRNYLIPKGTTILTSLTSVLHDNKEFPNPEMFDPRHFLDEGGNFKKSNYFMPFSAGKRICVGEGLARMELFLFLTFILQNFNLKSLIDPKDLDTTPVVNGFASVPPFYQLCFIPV
Sequence of Cytochrome P450 2C9 (Homo sapiens) (P11712 whole entry, looked up): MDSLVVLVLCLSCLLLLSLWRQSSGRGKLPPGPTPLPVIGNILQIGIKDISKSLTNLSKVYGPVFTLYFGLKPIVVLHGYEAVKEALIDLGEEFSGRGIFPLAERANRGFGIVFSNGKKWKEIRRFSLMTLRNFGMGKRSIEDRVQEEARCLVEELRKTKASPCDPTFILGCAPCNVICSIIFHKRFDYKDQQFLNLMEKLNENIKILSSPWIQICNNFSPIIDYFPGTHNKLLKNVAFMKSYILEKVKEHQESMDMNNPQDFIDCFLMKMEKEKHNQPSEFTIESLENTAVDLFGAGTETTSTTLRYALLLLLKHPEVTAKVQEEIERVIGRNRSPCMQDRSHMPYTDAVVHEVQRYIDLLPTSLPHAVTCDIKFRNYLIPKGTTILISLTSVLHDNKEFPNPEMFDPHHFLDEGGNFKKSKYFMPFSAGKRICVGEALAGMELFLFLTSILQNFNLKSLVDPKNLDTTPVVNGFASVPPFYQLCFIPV
Sequence of Cytochrome P450 3A4 (Homo sapiens) (P08684 whole entry, looked up): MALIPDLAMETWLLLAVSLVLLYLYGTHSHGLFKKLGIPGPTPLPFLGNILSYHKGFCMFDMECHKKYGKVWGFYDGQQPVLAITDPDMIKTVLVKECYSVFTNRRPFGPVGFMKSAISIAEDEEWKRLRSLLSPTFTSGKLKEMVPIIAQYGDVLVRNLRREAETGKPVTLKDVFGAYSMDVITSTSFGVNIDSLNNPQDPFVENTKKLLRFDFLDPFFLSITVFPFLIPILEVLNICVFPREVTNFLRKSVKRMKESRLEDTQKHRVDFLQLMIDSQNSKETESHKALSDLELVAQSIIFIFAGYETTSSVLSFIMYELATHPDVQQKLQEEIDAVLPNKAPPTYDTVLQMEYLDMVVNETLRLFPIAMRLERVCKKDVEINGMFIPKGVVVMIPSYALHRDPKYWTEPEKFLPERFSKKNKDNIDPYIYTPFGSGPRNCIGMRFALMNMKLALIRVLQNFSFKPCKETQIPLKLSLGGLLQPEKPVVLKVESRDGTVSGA
Sequence of Voltage-gated inwardly rectifying potassium channel KCNH2 (Homo sapiens) (Q12809 whole entry, looked up): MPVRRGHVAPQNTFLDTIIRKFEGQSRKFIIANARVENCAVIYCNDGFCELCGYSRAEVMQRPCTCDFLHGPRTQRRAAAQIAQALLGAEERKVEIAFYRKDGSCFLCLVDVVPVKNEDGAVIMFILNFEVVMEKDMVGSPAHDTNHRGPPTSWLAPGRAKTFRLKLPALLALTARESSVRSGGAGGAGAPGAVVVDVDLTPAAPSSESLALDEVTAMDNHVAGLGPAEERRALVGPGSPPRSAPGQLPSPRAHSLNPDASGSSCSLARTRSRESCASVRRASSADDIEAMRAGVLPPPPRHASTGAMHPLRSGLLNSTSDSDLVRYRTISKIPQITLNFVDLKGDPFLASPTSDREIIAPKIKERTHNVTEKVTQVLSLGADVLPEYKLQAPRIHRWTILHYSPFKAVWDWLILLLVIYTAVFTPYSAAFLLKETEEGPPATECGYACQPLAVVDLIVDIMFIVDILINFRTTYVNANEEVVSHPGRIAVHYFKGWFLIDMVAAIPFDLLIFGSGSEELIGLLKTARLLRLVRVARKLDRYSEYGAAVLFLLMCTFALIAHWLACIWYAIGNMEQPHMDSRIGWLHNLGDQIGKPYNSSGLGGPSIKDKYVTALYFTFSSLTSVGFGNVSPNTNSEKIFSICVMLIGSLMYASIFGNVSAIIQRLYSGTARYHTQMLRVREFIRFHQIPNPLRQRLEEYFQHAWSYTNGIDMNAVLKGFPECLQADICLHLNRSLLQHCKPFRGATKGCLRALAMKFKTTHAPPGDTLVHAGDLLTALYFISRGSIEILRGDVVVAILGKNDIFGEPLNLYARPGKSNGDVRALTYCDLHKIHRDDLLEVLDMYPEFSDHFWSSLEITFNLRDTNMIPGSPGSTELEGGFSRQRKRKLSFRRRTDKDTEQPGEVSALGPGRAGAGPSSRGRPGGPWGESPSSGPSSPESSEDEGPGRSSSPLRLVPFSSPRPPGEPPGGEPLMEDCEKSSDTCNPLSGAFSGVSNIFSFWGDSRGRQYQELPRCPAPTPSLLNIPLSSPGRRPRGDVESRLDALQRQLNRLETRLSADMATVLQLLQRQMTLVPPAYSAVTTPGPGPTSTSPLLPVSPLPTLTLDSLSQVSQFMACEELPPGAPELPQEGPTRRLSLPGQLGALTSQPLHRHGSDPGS
Sequence of Cytochrome P450 2D6 (Homo sapiens) (P10635 whole entry, looked up): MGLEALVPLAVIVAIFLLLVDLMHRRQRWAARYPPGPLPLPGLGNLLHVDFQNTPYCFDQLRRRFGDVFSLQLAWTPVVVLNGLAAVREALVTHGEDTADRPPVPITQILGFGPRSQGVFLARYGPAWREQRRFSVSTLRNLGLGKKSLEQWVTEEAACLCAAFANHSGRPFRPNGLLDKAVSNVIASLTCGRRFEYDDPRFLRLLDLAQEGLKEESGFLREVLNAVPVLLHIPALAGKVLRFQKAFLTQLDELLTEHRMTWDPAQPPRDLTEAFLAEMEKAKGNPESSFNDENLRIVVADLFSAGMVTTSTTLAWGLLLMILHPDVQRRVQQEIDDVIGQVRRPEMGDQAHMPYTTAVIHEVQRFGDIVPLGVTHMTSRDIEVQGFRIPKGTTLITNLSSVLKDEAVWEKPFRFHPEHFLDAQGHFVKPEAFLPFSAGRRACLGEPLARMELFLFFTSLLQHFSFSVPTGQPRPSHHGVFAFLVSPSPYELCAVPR
Sequence of Nuclear receptor subfamily 1 group I member 2 (Rattus norvegicus) (Q9R1A7 whole entry, looked up): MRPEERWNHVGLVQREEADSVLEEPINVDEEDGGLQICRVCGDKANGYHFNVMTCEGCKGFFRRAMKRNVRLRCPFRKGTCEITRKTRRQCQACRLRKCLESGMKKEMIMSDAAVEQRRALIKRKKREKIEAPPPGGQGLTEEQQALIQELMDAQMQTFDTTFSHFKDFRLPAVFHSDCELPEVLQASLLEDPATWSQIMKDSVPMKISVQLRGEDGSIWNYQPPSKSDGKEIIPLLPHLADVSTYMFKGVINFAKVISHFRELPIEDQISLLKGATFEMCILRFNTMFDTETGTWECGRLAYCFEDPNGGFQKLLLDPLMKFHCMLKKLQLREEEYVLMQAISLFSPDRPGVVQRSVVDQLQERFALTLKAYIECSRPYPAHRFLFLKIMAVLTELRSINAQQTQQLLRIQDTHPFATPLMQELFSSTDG
Sequence of Nuclear receptor subfamily 1 group I member 2 (Homo sapiens) (O75469 whole entry, looked up): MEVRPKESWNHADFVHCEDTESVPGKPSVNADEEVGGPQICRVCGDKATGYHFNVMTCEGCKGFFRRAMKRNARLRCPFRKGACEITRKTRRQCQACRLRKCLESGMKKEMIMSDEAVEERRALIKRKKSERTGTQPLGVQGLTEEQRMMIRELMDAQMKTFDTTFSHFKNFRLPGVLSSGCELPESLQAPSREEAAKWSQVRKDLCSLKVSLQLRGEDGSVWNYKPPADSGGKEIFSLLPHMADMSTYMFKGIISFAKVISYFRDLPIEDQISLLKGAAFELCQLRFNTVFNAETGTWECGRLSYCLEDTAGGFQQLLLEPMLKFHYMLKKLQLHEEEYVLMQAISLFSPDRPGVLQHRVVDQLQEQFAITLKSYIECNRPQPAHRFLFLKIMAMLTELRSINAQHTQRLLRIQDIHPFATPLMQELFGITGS
Sequence of Thyrotropin-releasing hormone receptor (Homo sapiens) (P34981 whole entry, looked up): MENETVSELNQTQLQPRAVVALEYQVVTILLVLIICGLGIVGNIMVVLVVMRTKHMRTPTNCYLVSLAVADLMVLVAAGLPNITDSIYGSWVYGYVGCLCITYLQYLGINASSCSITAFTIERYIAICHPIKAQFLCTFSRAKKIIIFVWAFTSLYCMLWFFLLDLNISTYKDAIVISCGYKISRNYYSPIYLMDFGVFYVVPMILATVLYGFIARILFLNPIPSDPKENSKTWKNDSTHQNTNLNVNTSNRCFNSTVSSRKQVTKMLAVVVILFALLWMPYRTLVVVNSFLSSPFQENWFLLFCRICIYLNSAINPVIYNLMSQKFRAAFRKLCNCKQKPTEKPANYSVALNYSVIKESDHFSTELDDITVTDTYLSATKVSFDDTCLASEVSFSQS

With `CC(C)(CO)C(O)C(=O)NCCCO` (configuration not stated) the outcome [1] was “inactive”, the outcome [2] was “inactive” and the Potency [3] was “inactive”. The outcome [4] was “inactive”, the outcome [5] was “inactive” and the Potency [6] was “inactive”. The Potency [7] was “inactive”, the Potency [8] was “inactive” and the Potency [9] was “inactive”. For the same compound, the Potency [10] was “inactive” and the Potency [11] was “inactive”.
In the case of `CCC(C)OC(C)CC` (configuration not stated), the outcome [1] is reported as “inactive”, the outcome [2] is reported as “inactive” and the outcome [12] is reported as “inactive”. For the same compound, the Potency [3] was “inactive”, the outcome [4] was “inactive” and the outcome [5] was “inactive”. For the same compound, the Potency [6] was “inactive”, the Potency [9] was “inactive” and the Potency [13] was “inactive”. The Potency [10] was “inactive” and the Potency [11] was “inactive”.
In the case of `Cc1cc(-c2ccccc2)nnc1NCCN1CCOCC1`, the outcome [1] is reported as “inactive”, the outcome [2] is reported as “inactive” and the Potency [3] is reported as “inactive”. For the same compound, the outcome [4] was “inactive”, the outcome [5] was “inactive” and the Potency [6] was “inactive”. For the same compound, the Potency [7] was 8.71 µM (active), the Potency [13] was “inactive” and the Potency [10] was “inactive”.
With `CCN(CC)CCN` the outcome [1] was “inactive”, the outcome [2] was “inactive” and the outcome [12] was “inactive”. For the same compound, the Potency [3] was “inactive”, the outcome [4] was “inactive” and the outcome [5] was “inactive”. The Potency [6] was “inactive”, the Potency [7] was “inactive” and the Potency [9] was “inactive”. For the same compound, the Potency [13] was “inactive”, the Potency [10] was “inactive” and the Potency [11] was “inactive”.
In the case of `CCC(=O)c1c(O)cc(O)cc1O`, the outcome [1] is reported as “inactive”, the outcome [2] is reported as “inactive” and the outcome [12] is reported as “inactive”. The Potency [3] was “inactive”, the outcome [5] was “inactive” and the Potency [6] was “inactive”. For the same compound, the Potency [14] was “inactive”, the Potency [15] was “inactive” and the Potency [7] was 27.5 µM (active). For the same compound, the Potency [8] was “inactive”, the Potency [9] was 13.8 µM (active) and the Potency [13] was 12.9 µM (active). For the same compound, the Potency [10] was “inactive”.
In the case of `CCOCCOCC`, the outcome [1] is reported as “inactive”, the outcome [2] is reported as “inactive” and the outcome [12] is reported as “inactive”. For the same compound, the Potency [3] was “inactive”, the outcome [5] was “inactive” and the Potency [6] was “inactive”. For the same compound, the Potency [7] was “inactive”, the Potency [9] was “inactive” and the Potency [10] was “inactive”. The Potency [11] was “inactive”.
In the case of `O=S(=O)(O)c1ccc2c(N=Nc3ccc(S(=O)(=O)O)c4ccccc34)c(O)c(S(=O)(=O)O)cc2c1`, the activation [1] is reported as 0.897% [at 6.97 µM], the caspase activation [12] is reported as -0.326% [at 8.39 µM] and the caspase-3/7 activation [4] is reported as -0.308% [at 8.39 µM]. For the same compound, the activation [6] was 1.28% [at 8.39 µM], the max activation [16] was -9.86% and the Potency [14] was “inactive”. The Potency [15] was “inactive”, the activity change, negative = inhibition [7] was -11.1% [at 10.5 µM] and the activity change, negative = inhibition [9] was -3.9% [at 10.5 µM]. It also gave an activity change, negative = inhibition [13] of -17.3% [at 10.5 µM], an activity change, negative = inhibition [10] of 1.92% [at 6.97 µM] and an activity change, negative = inhibition [11] of 1.51% [at 10.5 µM].
For `CO/N=C(/C(=O)N[C@@H]1C(=O)N2C(C(=O)[O-])=C(C[n+]3ccn4ncccc43)CS[C@H]12)c1nsc(N)n1`, the outcome [1] was “inactive”, the outcome [2] was “inactive” and the Potency [3] was “inactive”. For the same compound, the outcome [4] was “inactive”, the outcome [5] was “inactive” and the Potency [6] was “inactive”. The Potency [7] was “inactive”, the Potency [8] was “inactive” and the Potency [9] was “inactive”. For the same compound, the Potency [13] was 27.5 µM (active), the Potency [10] was “inactive” and the Potency [11] was “inactive”.
With `Nc1nc(-c2ccccc2)c(Br)c(=O)[nH]1` the outcome [1] was “inactive”, the outcome [2] was “inactive” and the outcome [12] was “inactive”. The Potency [3] was “inactive”, the outcome [5] was “inactive” and the Potency [6] was “inactive”. The max activation [16] was -0.177%, the Potency [14] was “inactive” and the Potency [15] was “inactive”. The Potency [7] was “inactive”, the Potency [8] was “inactive” and the Potency [9] was “inactive”. For the same compound, the Potency [13] was “inactive”, the Potency [10] was “inactive” and the Potency [11] was “inactive”.
With `CC1CCc2c(N3CCC(O)CC3)c(F)cc3c(=O)c(C(=O)O)cn1c23` (configuration not stated) the outcome [17] was “inactive”, the outcome [18] was “inactive” and the outcome [2] was “inactive”. The outcome [12] was “inactive”, the Potency [3] was “inactive” and the outcome [4] was “inactive”. The outcome [5] was “inactive”, the Potency [6] was “inactive” and the max activation [16] was -2.67%. For the same compound, the Potency [14] was “inactive”, the Potency [15] was “inactive” and the Potency [7] was “inactive”. For the same compound, the Potency [13] was “inactive”, the Potency [10] was “inactive” and the Potency [11] was “inactive”.
For `C=C(C)[C@@H]1CC=C(C)C(=O)C1`, the outcome [2] was “inactive”, the outcome [12] was “inactive” and the Potency [3] was “inactive”. For the same compound, the outcome [4] was “inactive”, the outcome [5] was “inactive” and the Potency [6] was “inactive”. For the same compound, the Potency [7] was “inactive”, the Potency [8] was “inactive” and the Potency [9] was “inactive”. For the same compound, the Potency [10] was “inactive” and the Potency [11] was “inactive”.
With `O=Cc1ccccc1Cl` the outcome [1] was “inactive”, the outcome [2] was “inactive” and the outcome [12] was “inactive”. For the same compound, the Potency [3] was “inactive”, the outcome [4] was “inactive” and the outcome [5] was “inactive”. For the same compound, the Potency [6] was “inactive”, the Potency [9] was “inactive” and the Potency [13] was “inactive”. For the same compound, the Potency [10] was “inactive” and the Potency [11] was “inactive”.
